In all, about 310,000 compounds went through this assay and about 2,200 (0.71%) showed an effect of 50% or more. Effects have a minus sign here. For the sample, strong results were picked, then their nearest neighbours and some compounds at random.

These results are taken from paper PMC4336329 (PLoS ONE, 2015).

Chain of human ether-à-go-go-related gene (hERG) potassium channel (Q12809 whole entry, looked up): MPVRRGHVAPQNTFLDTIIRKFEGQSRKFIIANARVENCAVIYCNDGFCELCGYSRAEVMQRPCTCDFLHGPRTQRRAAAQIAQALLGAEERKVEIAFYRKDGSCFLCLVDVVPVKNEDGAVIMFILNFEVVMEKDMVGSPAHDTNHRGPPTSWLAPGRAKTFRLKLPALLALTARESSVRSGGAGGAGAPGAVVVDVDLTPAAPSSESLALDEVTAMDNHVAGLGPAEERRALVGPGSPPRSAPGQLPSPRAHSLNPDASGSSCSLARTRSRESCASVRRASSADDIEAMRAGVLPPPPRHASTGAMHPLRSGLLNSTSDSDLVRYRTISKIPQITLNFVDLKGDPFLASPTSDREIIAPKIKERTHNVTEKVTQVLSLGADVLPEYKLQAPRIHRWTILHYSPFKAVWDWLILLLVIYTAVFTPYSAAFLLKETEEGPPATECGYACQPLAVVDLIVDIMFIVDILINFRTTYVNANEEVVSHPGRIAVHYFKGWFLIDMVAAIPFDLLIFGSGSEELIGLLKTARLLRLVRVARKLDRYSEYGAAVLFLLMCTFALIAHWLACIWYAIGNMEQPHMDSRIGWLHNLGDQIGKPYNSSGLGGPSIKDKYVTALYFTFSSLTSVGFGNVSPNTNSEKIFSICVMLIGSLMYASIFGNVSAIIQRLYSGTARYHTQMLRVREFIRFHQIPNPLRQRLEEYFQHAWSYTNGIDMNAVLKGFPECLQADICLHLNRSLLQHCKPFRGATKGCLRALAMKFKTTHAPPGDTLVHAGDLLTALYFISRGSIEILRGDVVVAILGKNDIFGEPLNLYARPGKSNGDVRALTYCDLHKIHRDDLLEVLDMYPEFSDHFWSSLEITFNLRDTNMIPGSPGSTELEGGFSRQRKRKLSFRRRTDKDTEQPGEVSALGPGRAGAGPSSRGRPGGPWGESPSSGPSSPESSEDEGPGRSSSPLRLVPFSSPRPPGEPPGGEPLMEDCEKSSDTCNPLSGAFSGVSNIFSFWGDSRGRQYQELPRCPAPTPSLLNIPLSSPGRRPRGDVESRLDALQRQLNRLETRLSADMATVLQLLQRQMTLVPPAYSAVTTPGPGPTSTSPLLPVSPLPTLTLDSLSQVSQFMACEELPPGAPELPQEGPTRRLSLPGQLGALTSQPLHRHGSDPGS

The test has as its target human ether-à-go-go-related gene (hERG) potassium channel (human, UniProt Q12809). Put plainly: primary screen, population patch clamp on CHO cells stably expressing hERG; higher = less effect of the substance.
As for `Cc1ccc(NC(=S)N2CCN(c3ccccn3)CC2)c(C)c1`, the “hERG current change (%, negative = inhibition) at 1uM” value is given as 12.7%.
The same measure for `CCOCCCNC(=O)c1cn(CC)c2ccc(S(=O)(=O)N(C)C3CCCCC3)cc2c1=O`: 11.3%; for `CC(C)n1c(N2CCN(C(=O)c3cccs3)CC2)nc2ccccc21`: -26.9%.
With `CC(C)Cc1cc(CN2CCC(CO)(Cc3ccccc3)CC2)[nH]n1`, the “hERG current change (%, negative = inhibition) at 1uM” value is on record as -42.9%.
For the compound `CC(C)c1ccc(C(=O)NCCCN2CCN(CCCNC(=O)c3ccc(C(C)C)cc3)CC2)cc1`, the “hERG current change (%, negative = inhibition) at 1uM” value was -86.4%.
The same measure for `COCCN(C(=O)c1csnn1)C(C(=O)NC1CCCC1)c1ccccc1F` (stereo not drawn): 12.6%.
As for `NNc1nnc2c3cc(F)ccc3n(Cc3ccccc3)c2n1`, the “hERG current change (%, negative = inhibition) at 1uM” value was 2.58%.
Consider `CCC(=O)Nc1ccc(N2CCOCC2)c(S(=O)(=O)Nc2ccc(Cl)cc2)c1`, for which the “hERG current change (%, negative = inhibition) at 1uM” value worked out at 11.9%.
As for `Clc1ccc(C2=C3CCCCn4c(-c5ccccc5)c[n+](c43)C2)cc1.[Br-]`, the “hERG current change (%, negative = inhibition) at 1uM” value is reported as -83.1%.
In the case of `O=C(CP(=O)(c1ccccc1)c1ccccc1)N1CCCCC1`, the “hERG current change (%, negative = inhibition) at 1uM” value is 6.28%.
As to `OCCC1CN(Cc2cccn2-c2cccnc2)CCN1Cc1ccc(F)cc1` (stereo not drawn), the “hERG current change (%, negative = inhibition) at 1uM” value turned out to be -21.4%.
With `COC(=O)C1=C(c2ccc(F)cc2OCc2ccccc2)C[C@@H]2CC[C@H]1N2C(=O)NCc1ccc(Cl)cc1`, the “hERG current change (%, negative = inhibition) at 1uM” value came out at 14.6%.
On to `CC(C)CCNC(=O)c1c(N)n(Cc2ccc3c(c2)OCO3)c2nc3ccccc3nc12`, for which the “hERG current change (%, negative = inhibition) at 1uM” value was 11.9%.
The same measure for `COc1ccccc1N1CCN(C(=O)CSc2nc3ccccc3nc2N2CCCCC2)CC1`: 16.5%.
Regarding `CCOC(=S)SCC(=O)Nc1nc(-c2ccccc2)cs1`, the “hERG current change (%, negative = inhibition) at 1uM” value came out at 29.9%.
Regarding `CCN1CCCC1Cn1cnc2c([nH]c3cc(OC)ccc32)c1=O` (stereo not drawn), the “hERG current change (%, negative = inhibition) at 1uM” value is recorded as -53.5%.
The same measure for `S=c1[nH]ncn1/N=C/c1ccccc1`: 14.4%; for `Cc1nc2cc(C(F)(F)F)ccc2n1C1CCN(Cc2nnnn2Cc2cccs2)CC1`: -2.78%.
Regarding `Cc1ccc(-n2ccnc2SCC(=O)N(CC(C)C)C2CCS(=O)(=O)C2)c(C)c1` (stereo not drawn), the “hERG current change (%, negative = inhibition) at 1uM” value worked out at -3.07%.
As to `C[C@@H](C(=O)Nc1ccc2ccccc2c1)[C@H]1C[C@]1(C)[C@H](NS(=O)(=O)c1ccc(-c2ccccc2)cc1)c1ccccc1`, the “hERG current change (%, negative = inhibition) at 1uM” value is -8.41%.
As for `c1cnc2ccc(C(c3nnnn3C3CCCC3)N3CCN4CCCC4C3)cc2c1` (stereo not drawn), the “hERG current change (%, negative = inhibition) at 1uM” value was -19.5%.
The same measure for `COC(=O)c1cc(C(=O)OC)cc(N2C(=O)CC(NNC(=O)c3ccccc3Br)C2=O)c1` (stereo not drawn): 4.08%; for `O=C(NCc1ccccn1)c1ccc(OC2CCN(Cc3ccc(F)cc3F)CC2)cc1`: 0.219%.
The same measure for `CCN(CC(=O)Nc1c(F)cccc1F)C(=O)c1ccc(C#N)cc1`: 8.99%; for `CCCCc1ccc(NC(=O)C(=O)NCCN2CCN(C(=O)c3ccc([N+](=O)[O-])cc3)CC2)cc1`: 0.387%; for `CCOC(=O)C1(CCc2ccccc2)CCN(C2CCSCC2)CC1`: -80.7%.
The same measure for `CCOc1nc(C)cc(C)c1S(=O)(=O)c1ccc(Cl)cc1`: 9.36%; for `CC1(c2ccc([N+](=O)[O-])cc2)NC(=O)N(CC(=O)Nc2ccc(N3CCCCC3)cc2)C1=O` (stereo not drawn): 14.8%; for `N#Cc1c(-c2ccccc2)cc(-c2ccc3c(c2)OCO3)[nH]c1=O`: 11%.
For `CN1C2C=C(N(CCc3ccccc3)C(=O)c3ccc(Cl)cc3)CC1CC2.Cl` (stereo not drawn), the “hERG current change (%, negative = inhibition) at 1uM” value turned out to be -19.7%.
On to `CCN(CC)CCNC(C(=O)Nc1cc(C(F)(F)F)ccc1Cl)c1ccccc1` (stereo not drawn), for which the “hERG current change (%, negative = inhibition) at 1uM” value is -85.3%.
Consider `COCCN(C(=O)CSc1nc2ccccc2c(=O)n1CCOC)c1c(N)n(Cc2ccccc2)c(=O)[nH]c1=O`, for which the “hERG current change (%, negative = inhibition) at 1uM” value is 12.6%.
The same measure for `Cl.c1ccc(CNc2nc(N3CCN(Cc4ccccc4)CC3)nc3ccccc23)cc1`: 10.4%; for `CC(CCc1ccc(O)cc1)NCCC(c1ccccc1)c1ccccc1` (stereo not drawn): -84.2%.
Take `CC(=O)Nc1ccc(Oc2sc(C(=O)c3ccccc3)c(N)c2C#N)cc1`: the “hERG current change (%, negative = inhibition) at 1uM” value is given as 9.56%.
On to `CN1CCC(=NNC(=O)c2ccc(N(Cc3ccccc3Cl)S(C)(=O)=O)cc2)CC1`, for which the “hERG current change (%, negative = inhibition) at 1uM” value is listed as 6.54%.
For the compound `Cc1cccn2c(=O)c3cc(C(=O)NC4CCCC4)c(=N)n(Cc4ccc(F)cc4)c3nc12`, the “hERG current change (%, negative = inhibition) at 1uM” value was determined as -19.4%.
The same measure for `CCCOc1cccc(C(=O)N(Cc2ccco2)C2CCS(=O)(=O)C2)c1` (stereo not drawn): 3.56%; for `O=C(CCCN1CCC(n2c(=O)[nH]c3ccccc32)CC1)c1ccc(F)cc1`: -80.8%.
Regarding `Cc1cccc(C(=O)NCC(=O)N2CC=C(c3ccccc3)CC2)c1`, the “hERG current change (%, negative = inhibition) at 1uM” value was -1.82%.
In the case of `Cc1cccn2c(=O)c3cc(C(=O)NCCN4CCOCC4)c(=N)n(Cc4cccnc4)c3nc12`, the “hERG current change (%, negative = inhibition) at 1uM” value turned out to be 9.95%.
Take `O=C1C2CCCN2C(=O)N1CCCCN1CCN(c2ccc(F)cc2)CC1` (stereo not drawn): the “hERG current change (%, negative = inhibition) at 1uM” value is reported as -10%.
